Results filed as inconclusive are left out. Calls of active or inactive are those of the source. Calls follow the shape of the dose curve; as a rule, active = well fitted curve in the direction sought with a large enough effect in the repeat runs; inconclusive = weak or mixed curves; inactive = no such curve, though single readings can be large; an effect the other way counts as inactive or inconclusive.
Test system: not listed separately
Experiment: qHTS assay to identify small molecule antagonists of the constitutive androstane receptor (CAR) signaling pathway - cell viability counter screen (AID 1224837); also: nearly all actives have a fitted effect of over 45% in size
Details: HepG2-CYP2B6-hCAR viability, CellTiter-Fluor, 23 h, co-treated with 50 nM CITCO; series mostly up to 92.4 µM; activity change, negative = cytotoxicity: at the top concentration
Procedure, shortened: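 CITCO at 50 nM final was added alongside compounds (15 concentrations) to double-stable hCAR/CYP2B6-2.2kb HepG2 cells. Following 23 hr at 37 C, cell viability was quantified by CellTiter-Fluor fluorescence intensity.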
% is scaled to controls: 0 for no effect and ±100 for the full control effect.

SMILES | activity change, negative = cytotoxicity
CC(C)(C)c1ccc(-c2ccc(C(C)(C)C)cc2)cc1 | 0.843% (inactive)
CC(C#N)(CCC(=O)O)N=NC(C)(C#N)CCC(=O)O (centres undefined) | 4.22% (inactive)
NCCCC[C@H](N[C@@H](CCc1ccccc1)C(=O)O)C(=O)N1CCC[C@H]1C(=O)O | -2.4% [at 42.5 µM] (inactive)
CC(=O)Nc1ccc(OCC(O)CNC(C)C)cc1 (centres undefined) | -0.946% [at 42.5 µM] (inactive)
CCCCOCCOC(=O)CCCCCCCCC(=O)OCCOCCCC | 3.48% (inactive)
CC(C)C(=O)OC(=O)C(C)C | -1.57% (inactive)
CCCOC(=O)CC | -0.204% (inactive)
COc1cc(C)nc(-n2nc(C)cc2OC)n1 | -9.65% [at 42.5 µM] (inactive)
O=[N+]([O-])c1ccc(/C=N\O)o1 | -10.5% [at 42.5 µM] (inactive)
[O-][n+]1cccc(CO)c1 | 4% [at 42.5 µM] (inactive)
O=S(=O)(O)c1cccc2c(S(=O)(=O)O)cccc12 | 0.223% (inactive)
CCCCCC(=O)OCCc1ccccc1 | 3.86% (inactive)
COc1ccccc1OCC1CNC(=O)O1 (centres undefined) | 0.921% [at 42.5 µM] (inactive)
CCCCCC(C)N (centres undefined) | 2.95% [at 42.5 µM] (inactive)
COC(=O)C1=C(C)NC(C)=C(C(=O)OC(C)C)C1c1cccc2nonc12 (centres undefined) | 0.229% [at 42.5 µM] (inactive)
CCC(C(=O)NC(=O)NC(C)=O)c1ccccc1 (centres undefined) | 5.39% [at 42.5 µM] (inactive)
CC[C@H]1OC(=O)[C@H](C)[C@@H](O[C@H]2C[C@@](C)(OC)[C@@H](O)[C@H](C)O2)[C@H](C)[C@@H](O[C@@H]2O[C@H](C)C[C@H](N(C)C)[C@H]2O)[C@](C)(OC)C[C@@H](C)C(=O)[C@H](C)[C@@H](O)[C@]1(C)O | 2.7% (inactive)
C=CCOCC(O)CO (centres undefined) | -12.1% (inactive)
CC(=O)Oc1cccc(C)c1 | -1.34% [at 42.5 µM] (inactive)

Biological target: Nuclear receptor subfamily 1 group I member 3 (Homo sapiens) (UniProt Q14994)
Experiment: qHTS assay to identify small molecule antagonists of the constitutive androstane receptor (CAR) signaling pathway (AID 1224838); also: nearly all actives have a fitted effect of over 40% in size
Details: HepG2-CYP2B6-hCAR luciferase, CITCO-stimulated, 24 h; series mostly up to 92.4 µM; activity, negative = inhibition: at the top concentration
Procedure, shortened: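 Inhibition of CITCO-driven (50 nM final) CYP2B6 reporter expression is measured in HepG2 cells stably carrying hCAR. Fifteen compound concentrations are applied for 24 h at 37 C, followed by luciferase luminescence.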

Nuclear receptor subfamily 1 group I member 3 (Homo sapiens), sequence (Q14994 whole entry, looked up): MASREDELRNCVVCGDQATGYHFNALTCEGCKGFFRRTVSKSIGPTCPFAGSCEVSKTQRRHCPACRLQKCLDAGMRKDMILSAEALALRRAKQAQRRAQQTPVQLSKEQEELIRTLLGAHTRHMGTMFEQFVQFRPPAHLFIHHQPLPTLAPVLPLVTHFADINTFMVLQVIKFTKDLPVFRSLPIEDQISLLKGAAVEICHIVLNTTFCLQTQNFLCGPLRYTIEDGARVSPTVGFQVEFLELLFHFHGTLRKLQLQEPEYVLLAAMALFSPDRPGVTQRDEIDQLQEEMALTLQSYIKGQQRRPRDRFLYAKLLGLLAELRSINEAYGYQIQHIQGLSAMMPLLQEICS

SMILES | activity, negative = inhibition
CCCCCCC#CC(=O)OC | -3.11% (inactive)
O=C(O)CCSCCC(=O)O | -12.6% (inactive)
O=Cc1cccc(Br)c1 | 14.8% (inactive)
CCCCCCCCCCCCCCCCCCO | -5.26% [at 42.5 µM] (inactive)
CCN(C=O)CC | -4.37% (inactive)
COc1ccc2cc1Oc1cc3c(cc1OC)CC[N+](C)(C)[C@H]3Cc1ccc(cc1)Oc1c(OC)c(OC)cc3c1[C@@H](C2)[N+](C)(C)CC3 | -13.8% [at 42.5 µM] (inactive)
Cc1ccc(C(=O)c2ccccc2)cc1 | 43.9% (inactive)
CC(C)C[C@@H](N)C(=O)O | 4.78% [at 19 µM] (inactive)
O=C(O)CC(C(=O)O)S(=O)(=O)O (centres undefined) | 1.03% (inactive)
CC1(C)OC[C@@H](COC(=O)CCc2ccc(OC[C@@H](O)CNCCNC(=O)N3CCOCC3)cc2)O1 | -11% [at 42.5 µM] (inactive)
CC(CC=O)CC(C)(C)C (centres undefined) | 15.9% (inactive)
NC(CCC(=O)O)C(=O)O (centres undefined) | -2.26% (inactive)
CCOC(=O)C(=O)CCCCCCl | -20.6% [at 42.5 µM] (inactive)
CCCCCCCCCCCCSC | 2.8% (inactive)
NCCCC[C@H](N[C@@H](CCc1ccccc1)C(=O)O)C(=O)N1CCC[C@H]1C(=O)O | 3.43% [at 42.5 µM] (inactive)
CC(=O)Nc1ccc(OCC(O)CNC(C)C)cc1 (centres undefined) | -0.917% [at 42.5 µM] (inactive)
CCCCOCCOC(=O)CCCCCCCCC(=O)OCCOCCCC | -13.3% (inactive)
CC(C)C(=O)OC(=O)C(C)C | 1.3% (inactive)
CCCOC(=O)CC | -17.5% (inactive)
O=[N+]([O-])c1ccc(/C=N\O)o1 | 71.9% [at 42.5 µM] (inactive)
[O-][n+]1cccc(CO)c1 | -16.8% [at 42.5 µM] (inactive)
CCCCCC(C)N (centres undefined) | -9.24% [at 42.5 µM] (inactive)
COC(=O)C1=C(C)NC(C)=C(C(=O)OC(C)C)C1c1cccc2nonc12 (centres undefined) | 130% [at 42.5 µM] (inactive)
CC[C@H]1OC(=O)[C@H](C)[C@@H](O[C@H]2C[C@@](C)(OC)[C@@H](O)[C@H](C)O2)[C@H](C)[C@@H](O[C@@H]2O[C@H](C)C[C@H](N(C)C)[C@H]2O)[C@](C)(OC)C[C@@H](C)C(=O)[C@H](C)[C@@H](O)[C@]1(C)O | -15.7% (inactive)
C=CCOCC(O)CO (centres undefined) | 8.61% (inactive)

Reference: PubChem BioAssay (Tox21)
